Assay outcomes deposited in PubChem by National Center for Advancing Translational Sciences (NCATS).
The list is not random: actives were taken first. Their share in the collection is about 19%.
Gal4-VP16 FLuc: counter-screen for ROR gamma inhibitors: Gal4-VP16 reporter; Drosophila S2 Gal4-VP16 UAS-luciferase, luminescence, 20 h; actives 3.5% (n = 310,000); Potency, µM (top dose mostly 53.6 µM), for the others: top-dose activity, negative = inhibition, actives largely listed as inhibitors;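 note: Gal4-VP16 expression switched on by copper sulfate through the metallothionein promoter; nearly all actives have a fitted effect of over 50% in size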
RORgamma inh: inhibitors of mouse ROR gamma transcriptional activity; P51450; Drosophila S2 Gal4-RORgamma UAS-luciferase reporter, 20 h; Potency, µM (highest dose often 53.6 µM), for inactives: at the top dose activity change, negative = inhibition, usual class: inhibitors; actives 5.4% (n = 310,000); AID 2551; note: nearly all actives have a fitted effect of over 60% in size
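Compounds are pin-transferred onto Drosophila Schneider cells expressing a copper-inducible Gal4–ROR gamma transactivation domain fusion. After 1 hr, copper sulfate is added to 700 uM final; luciferase is read 20 hr later.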
DT40 TDP1 no CPT: qHTS for Inhibitors of human tyrosyl-DNA phosphodiesterase 1 (TDP1): qHTS in cells in absence of CPT. DT40 Tdp1-/- hTDP1 cells, no CPT, ATP luminescence, 48 h. Potency, µM (doses to about 46.2 µM), for the others: at the top dose activity change, negative = growth inhibition, hits mostly inhibitors. actives 15% (n = 420,000). AID 686978, 2013; note: nearly all actives have a fitted effect of over 55% in size
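No-CPT arm: Tdp1-/-;hTDP1 DT40 cells (400/well) plus compounds, incubated ≥48 hr at 37 °C. Readout CellTiter-Glo luminescence.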
TDP1 inh: blocks human tyrosyl-DNA phosphodiesterase 1; recombinant TDP1, AlphaScreen DNA substrate cleavage; Potency, µM (series often up to 130 µM), without a hit: top-dose activity change, negative = inhibition, most hits filed as inhibitors; actives 0.28% (n = 350,000); Q9NUW8; note: nearly all actives have a fitted effect of over 40% in size
Target sequence (Q9NUW8 whole entry, looked up): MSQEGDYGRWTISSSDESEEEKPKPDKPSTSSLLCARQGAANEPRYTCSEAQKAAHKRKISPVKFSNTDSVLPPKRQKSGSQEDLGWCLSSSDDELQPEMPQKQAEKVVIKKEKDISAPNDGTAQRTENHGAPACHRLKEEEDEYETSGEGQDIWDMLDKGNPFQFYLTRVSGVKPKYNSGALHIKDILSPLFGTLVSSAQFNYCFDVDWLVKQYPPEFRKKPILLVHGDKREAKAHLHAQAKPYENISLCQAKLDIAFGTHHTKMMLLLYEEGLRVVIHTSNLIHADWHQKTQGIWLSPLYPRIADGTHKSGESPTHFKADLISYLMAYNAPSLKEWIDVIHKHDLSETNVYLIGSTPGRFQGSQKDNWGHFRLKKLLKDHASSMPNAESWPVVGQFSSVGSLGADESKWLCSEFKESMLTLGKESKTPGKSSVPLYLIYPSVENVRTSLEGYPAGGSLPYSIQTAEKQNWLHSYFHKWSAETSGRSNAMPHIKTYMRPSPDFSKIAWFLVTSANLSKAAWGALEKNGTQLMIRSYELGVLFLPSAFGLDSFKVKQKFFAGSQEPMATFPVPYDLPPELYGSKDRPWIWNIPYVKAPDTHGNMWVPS
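Tdp1 1 nM final; 15 min RT w/ cpd; substrate 15 nM, 5 min; beads 10 ug/ml, 10 min; AlphaScreen read. Neg ctrl: no enzyme.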
DT40 TDP1 CPT: growth inhibition of DT40 Tdp1-/-;hTDP1 cells with camptothecin (screen for TDP1 inhibitors); actives 12% (n = 420,000); chicken DT40 Tdp1-/-;hTDP1 cells + 20 nM CPT, ATP luminescence, 48 h; Potency, µM (series often up to 46.2 µM), for inactives: at the highest dose activity change, negative = growth inhibition, hits mostly inhibitors; note: nearly all actives have a fitted effect of over 55% in size
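Chicken DT40 Tdp1-/- cells complemented with human TDP1, 400 cells/well, exposed to compounds plus 20 nM camptothecin for at least 48 h at 37 C; viability read as ATP content by CellTiter-Glo luminescence.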
* hit, by the source's call; ? = inconclusive; / = no result given; [ ] = remark or other dose. Calls come from the whole dose curve; as a rule, active = well fitted curve in the direction sought with a large enough effect; inconclusive = small, poorly fitted or top-dose-only effect, or another doubt; inactive = no such curve, though single readings can be large; an effect the other way counts as inactive or inconclusive. % is set by controls: 0 for no effect and ±100 for the full control effect; potency is the fitted concentration of half-maximal effect.

SMILES	Gal4-VP16 FLuc	RORgamma inh	DT40 TDP1 no CPT	TDP1 inh	DT40 TDP1 CPT
Cc1cccc(OCC(=O)N2CCN(Cc3ccncc3)CC2)c1	6%	28%	-7%	/	-23%
CN(C)CCCNCC(=O)Nc1ccc(Cl)cc1C(=O)c1ccccc1	15%	4%	1%	2%	5%
CCC1C2Cn3c(nc4ccccc43)C1N(C)O2 (centres undefined)	-7%	21%	-6%	0%	6%
N#CC1c2ccccc2-n2nncc2CN1Cc1cc(Cl)cc(Cl)c1 (centres undefined)	/	/	1.8µM*	/	1.6µM*
O=c1[nH]c(=O)n(C2CCCCC2)c(O)c1/C=N/N1CCCCC1c1cccnc1 (centres undefined)	-3%	1%	0%	3%	?
CCC(C)n1c(O)c(C=NCCN2CCOCC2)c(=O)[nH]c1=S (centres undefined)	1%	-11%	-6%	8%	28%
Nc1cc(C(=O)Nc2ccc(Cl)cc2)ccc1N1CC2CC(C1)c1cccc(=O)n1C2 (centres undefined)	-2%	-3%	10µM*	5%	21µM*
CC(=O)C1C(N2CC2)CC2C3CCC4=CC(=O)CCC4(C)C3CCC21C (centres undefined)	/	/	12µM*	/	7.3µM*
c1ccc(CCc2ccc3n2Cc2cnnn2-c2ccccc2-3)cc1	/	/	?	/	6.5µM*
COc1cccc(-n2c(/C=C/c3cccc(C)c3)nc3ccccc3c2=O)c1	/	/	23µM*	-5%[12.3 µM]	?
CCCn1c(=O)n(C)c(=O)c2c(SCC(=O)NC34CC5CC(CC(C5)C3)C4)nc(CC(C)C)nc21	-4%	-15%	?	-1%	15µM*
CCCn1c2ccccc2c2nnc(SCC(=O)Nc3cccc(C(C)=O)c3)nc21	/	/	15µM*	-1%	?
Cc1c(C(=O)N2CCC3(CC2)OCCO3)sc2ncnc(N3CCc4ccccc4C3)c12	-3%	22%	23µM*	2%	16µM*
CC12CCC3c4ccc(OP(=O)(N5CC5)N5CC5)cc4CCC3C1CCC2=O (centres undefined)	/	/	13µM*	/	15µM*
Cc1cc(OCc2nn[nH]n2)c2c3c(c(=O)oc2c1)CCCC3	5%	28%	13%	7%	-7%
O=S(=O)(c1ccc(Cl)cc1)c1ccc(Cl)cc1	3%	16%	-5%	-1%	-11%
CC(C)[N+]12CCC(CC1)C(C(O)(c1ccccc1)c1ccccc1)C2 (centres undefined)	-2%	1%	-21%	1%	-11%
O=C1NCCOC(=O)[C@@H](Cc2ccc(F)cc2)CC/C=C/C[C@@H]1CC(=O)N(CCO)Cc1ccccc1	/	/	23µM*	0%	21µM*
CCCC1(CCC)C(=O)NC(=Nc2ccc(C)cc2)NC1=O	-10%	32%	/	0%	/
O=C1NC(=S)NC(=O)C1C(=O)Nc1ccccc1	-11%	-1%	/	13%	/
CCOc1ccc(-c2cc(C(=O)N3CCN(c4cccc(C(F)(F)F)c4)CC3)c3ccccc3n2)cc1	/	/	4.6µM*	3%	5.2µM*
CCC(=NCc1cccnc1)c1c(O)n(-c2ccccc2)c(=O)[nH]c1=O	-1%	29%	10%	6%	18%
CCC(C)n1c(=O)[nH]c(C)c(Br)c1=O (centres undefined)	4%	11%	/	8%	/
O=c1[nH]c(=O)n(CCc2ccccc2)c(O)c1C=NCCCn1ccnc1	5%	-10%	?	10%	1%
O=C(Cn1nc(-c2ccc(Cl)cc2)ccc1=O)N1CCC2(CC1)OCCO2	-1%[10 µM]	-2%	-9%	3%	-12%
O=C(c1ccccc1F)c1cn(CC(=O)N2CCOCC2)c2ccccc12	8%	4%	-4%	0%	-23%
C[C@H]1O[C@@H](O[C@H]2CC[C@@]3(C)[C@H](CC[C@@H]4[C@@H]3C[C@@H](O)[C@]3(C)[C@@H](C5=CC(=O)OC5)CC[C@]43O)C2)C[C@H](O)[C@@H]1O[C@H]1C[C@H](O)[C@H](O[C@H]2C[C@H](O)[C@H](O[C@@H]3O[C@H](CO)[C@@H](O)[C@H](O)[C@H]3O)[C@@H](C)O2)[C@@H](C)O1	/	/	0.94µM*	/	1.3µM*
O=C(Nc1cc2c(cc1C(=O)c1ccc(Br)cc1)OCCO2)c1ccc(Cl)cc1	/	/	?	3%[2.28 µM]	23µM*
Clc1cccc(N2Cc3cc(-c4ccccc4)ccc3-n3nncc3C2)c1	/	/	3.7µM*	/	2.6µM*
